Measured values reported in PubChem BioAssay (NCI).
About 83,000 compounds went through this panel and 20% of them were active in at least one assay; those are over-represented in the sample as a whole.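 Assay: single dose, 48 h. Readout: percent growth (0 = no net growth; negative = cell death). Active: <10.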 Activity calls are given as the source filed them.

System: HCT-15 colon
Test: NCI-60 one-dose screen, 48 h (100 = growth as untreated, 0 = no growth, -100 = all killed)
Details: 10 µM unless noted

Compound | growth
Cc1nc2nc(C(F)(F)F)[nH]c2nc1C | 111% (inactive)
CC1=CN2C(=NC3=C(CCCC/C3=C\c3ccccc3)C2c2ccccc2)S1 (stereo not drawn) | 94.8% (inactive)
COC(=O)c1cc(-c2ccc(C)cc2)n(C(=O)CSc2nc3sc(C(N)=O)c(C)c3c(=O)n2Cc2ccccc2)n1 | 98.1% (inactive)
CSC1=CC(=O)c2ccccc2C1=O | 101% (inactive)
CNc1ccc(Br)cc1-c1n[nH]c(=O)[nH]c1=O | 102% (inactive)
COc1ccc(Nc2[nH]n(C3=Nc4ccccc4Sc4ccccc43)c(=O)c2C#N)cc1 | 49.3% (inactive)
O=[N+]([O-])c1cc2c(cc1Br)-c1ccccc1C2 | 45.3% (inactive)
CC(C)(C)[Si](C)(C)OC1[C@@H](COC(=O)NC(=O)CCl)O[C@@H](n2cnc3c(N)ncnc32)[C@H]1O[Si](C)(C)C(C)(C)C (stereo partly drawn) | 11.8% (inactive)
Clc1nc(-c2ccccn2)nc2sc3c(c12)CCCCCC3 | 84.2% (inactive)
Cc1ccc(N=c2nc3sc4c(C)ccc(C)c4n3c(N)c2C#N)cc1 | 104% (inactive)
O=c1[nH]c(-c2ccncc2)nc2sc3c(c12)CCCCCC3 | 76.1% (inactive)
CCOC(=O)C1=C(C)N2C(=NC3=C(CCCC/C3=C\c3cc(OC)c(OC)c(OC)c3)C2c2cc(OC)c(OC)c(OC)c2)S1 (stereo not drawn) | 44.8% (inactive)
COc1ccc(-c2c(-c3cc4c(c(OC)c3OC)OCO4)noc2N)cc1 | 27% (inactive)
CCOC(=O)c1sc(NC(=O)CN2CCC(Cc3ccccc3)CC2)nc1C | 92.9% (inactive)
O=c1nc(NO)[nH]c(=O)n1Cc1ccccc1 | 101% (inactive)
O=c1nc(NO)[nH]c(=O)n1Cc1ccc(F)cc1 | 107% (inactive)
O=c1[nH]c(=S)[nH]c(=O)n1Cc1cccc2ccccc12 | 98.3% (inactive)
CC(=O)Nc1ccccc1-c1n[nH]c(=O)[nH]c1=O | 102% (inactive)
CC(C)(C)[Si](C)(C)OC1[C@@H](O[Si](C)(C)C(C)(C)C)[C@@H](CNC(=O)NC(=O)C(F)(F)F)O[C@H]1n1cnc2c(NC(=O)Nc3ccccc3)ncnc21 (stereo partly drawn) | 69.7% (inactive)

Compound | growth
Cc1nc2cc(Nc3nc(NCCN)nc(Nc4ccc(F)cc4)n3)ccc2n1Cc1ccccc1 | 100% (inactive)
CCOC(=O)C1=C(C)N2C(=NC3=C(CCCC/C3=C\c3ccccc3)C2c2ccccc2)S1 (stereo not drawn) | 96.9% (inactive)
Clc1ccc2c(N3CCN(c4ccnc(NC5CCCCC5)n4)CC3)ccnc2c1 | 2.81% (active)
COc1ccc(-n2c(SCc3cc(OC)c(OC)c(OC)c3)nc3ccc(C)cc3c2=O)c(OC)c1 | 23.7% (inactive)
NC(=O)c1nc2c([nH]c1=O)CCCC2 | 102% (inactive)
COc1ccccc1-n1c(SCc2cc(OC)c(OC)c(OC)c2)nc2ccc(Cl)cc2c1=O | 27.8% (inactive)
O=c1[nH]c(-c2ccccn2)nc2sc3c(c12)CCCCCC3 | 27.9% (inactive)
CC(C)(C)[Si](C)(C)OC1[C@@H](CNC(=O)NC(=O)CCl)O[C@@H](n2cnc3c(N)ncnc32)[C@H]1O[Si](C)(C)C(C)(C)C (stereo partly drawn) | -72.8% (active)
CC[Si](CC)(CC)OC1[C@@H](O[Si](CC)(CC)CC)[C@@H](CNC(=O)NC)O[C@H]1n1cnc2c(NC(=O)Nc3ccccc3)ncnc21 (stereo partly drawn) | 86.2% (inactive)
Cc1ccc(S(=O)(=O)N(c2ccc(Cl)cc2)c2ccc(Br)cc2C(=O)O)cc1 | 100% (inactive)
Cc1ccc(-c2nnc(COc3ccc(-c4nnc(N)s4)cc3)o2)cc1 | 81.3% (inactive)
COc1cc2nc(SCc3cc(OC)c(OC)c(OC)c3)n(-c3ccccc3OC)c(=O)c2cc1OC | 75.4% (inactive)
CN1CCc2c(c3ccccc3c3ccccc23)C1 | 31.3% (inactive)
N#Cc1ccc(C(F)(F)F)nc1N1CCC(C(=O)Nc2ccc(Cl)cc2)CC1 | 43.9% (inactive)
COC(=O)C1C2CC3c4[nH]c5cc(OC)ccc5c4CCN3CC2CC(OC2CCCCO2)C1OC (stereo not drawn) | 99.8% (inactive)
c1ccc(-c2nc(N3CCOCC3)c3c4c(sc3n2)CCCCCC4)nc1 | 46.9% (inactive)
Nc1c(Br)cc(Br)cc1-c1n[nH]c(=O)[nH]c1=O | 98.1% (inactive)
Nc1ccccc1-c1n[nH]c(=O)[nH]c1=O | 104% (inactive)

System: HT29 colon
Test: as above
Details: 10 µM unless noted

Compound | growth
Cc1nc2nc(C(F)(F)F)[nH]c2nc1C | 107% (inactive)
CC1=CN2C(=NC3=C(CCCC/C3=C\c3ccccc3)C2c2ccccc2)S1 (stereo not drawn) | 91.7% (inactive)
COC(=O)c1cc(-c2ccc(C)cc2)n(C(=O)CSc2nc3sc(C(N)=O)c(C)c3c(=O)n2Cc2ccccc2)n1 | 115% (inactive)
CSC1=CC(=O)c2ccccc2C1=O | 103% (inactive)
CNc1ccc(Br)cc1-c1n[nH]c(=O)[nH]c1=O | 112% (inactive)
COc1ccc(Nc2[nH]n(C3=Nc4ccccc4Sc4ccccc43)c(=O)c2C#N)cc1 | 68.7% (inactive)
O=[N+]([O-])c1cc2c(cc1Br)-c1ccccc1C2 | 95.9% (inactive)
CC(C)(C)[Si](C)(C)OC1[C@@H](COC(=O)NC(=O)CCl)O[C@@H](n2cnc3c(N)ncnc32)[C@H]1O[Si](C)(C)C(C)(C)C (stereo partly drawn) | 32.3% (inactive)
Clc1nc(-c2ccccn2)nc2sc3c(c12)CCCCCC3 | 99.3% (inactive)
Cc1ccc(N=c2nc3sc4c(C)ccc(C)c4n3c(N)c2C#N)cc1 | 104% (inactive)
O=c1[nH]c(-c2ccncc2)nc2sc3c(c12)CCCCCC3 | 99% (inactive)
CCOC(=O)C1=C(C)N2C(=NC3=C(CCCC/C3=C\c3cc(OC)c(OC)c(OC)c3)C2c2cc(OC)c(OC)c(OC)c2)S1 (stereo not drawn) | 66.8% (inactive)
CCOC(=O)c1sc(NC(=O)CN2CCC(Cc3ccccc3)CC2)nc1C | 79.8% (inactive)
O=c1nc(NO)[nH]c(=O)n1Cc1ccccc1 | 103% (inactive)
O=c1nc(NO)[nH]c(=O)n1Cc1ccc(F)cc1 | 105% (inactive)
O=c1[nH]c(=S)[nH]c(=O)n1Cc1cccc2ccccc12 | 110% (inactive)
CC(=O)Nc1ccccc1-c1n[nH]c(=O)[nH]c1=O | 90.7% (inactive)
CC(C)(C)[Si](C)(C)OC1[C@@H](O[Si](C)(C)C(C)(C)C)[C@@H](CNC(=O)NC(=O)C(F)(F)F)O[C@H]1n1cnc2c(NC(=O)Nc3ccccc3)ncnc21 (stereo partly drawn) | 21.3% (inactive)

Compound | growth
Cc1nc2cc(Nc3nc(NCCN)nc(Nc4ccc(F)cc4)n3)ccc2n1Cc1ccccc1 | 35.1% (inactive)
CCOC(=O)C1=C(C)N2C(=NC3=C(CCCC/C3=C\c3ccccc3)C2c2ccccc2)S1 (stereo not drawn) | 84.4% (inactive)
Clc1ccc2c(N3CCN(c4ccnc(NC5CCCCC5)n4)CC3)ccnc2c1 | 3.22% (active)
COc1ccc(-n2c(SCc3cc(OC)c(OC)c(OC)c3)nc3ccc(C)cc3c2=O)c(OC)c1 | 11.3% (inactive)
NC(=O)c1nc2c([nH]c1=O)CCCC2 | 101% (inactive)
COc1ccccc1-n1c(SCc2cc(OC)c(OC)c(OC)c2)nc2ccc(Cl)cc2c1=O | 7.69% (active)
O=c1[nH]c(-c2ccccn2)nc2sc3c(c12)CCCCCC3 | 49% (inactive)
CC(C)(C)[Si](C)(C)OC1[C@@H](CNC(=O)NC(=O)CCl)O[C@@H](n2cnc3c(N)ncnc32)[C@H]1O[Si](C)(C)C(C)(C)C (stereo partly drawn) | -74.7% (active)
CC[Si](CC)(CC)OC1[C@@H](O[Si](CC)(CC)CC)[C@@H](CNC(=O)NC)O[C@H]1n1cnc2c(NC(=O)Nc3ccccc3)ncnc21 (stereo partly drawn) | 50.2% (inactive)
Cc1ccc(S(=O)(=O)N(c2ccc(Cl)cc2)c2ccc(Br)cc2C(=O)O)cc1 | 107% (inactive)
Cc1ccc(-c2nnc(COc3ccc(-c4nnc(N)s4)cc3)o2)cc1 | 81.5% (inactive)
COc1cc2nc(SCc3cc(OC)c(OC)c(OC)c3)n(-c3ccccc3OC)c(=O)c2cc1OC | 66.6% (inactive)
CN1CCc2c(c3ccccc3c3ccccc23)C1 | 37.7% (inactive)
N#Cc1ccc(C(F)(F)F)nc1N1CCC(C(=O)Nc2ccc(Cl)cc2)CC1 | 51.5% (inactive)
COC(=O)C1C2CC3c4[nH]c5cc(OC)ccc5c4CCN3CC2CC(OC2CCCCO2)C1OC (stereo not drawn) | 94.4% (inactive)
c1ccc(-c2nc(N3CCOCC3)c3c4c(sc3n2)CCCCCC4)nc1 | 65.9% (inactive)
Nc1c(Br)cc(Br)cc1-c1n[nH]c(=O)[nH]c1=O | 99.7% (inactive)
Nc1ccccc1-c1n[nH]c(=O)[nH]c1=O | 106% (inactive)
